Source: PubChem BioAssay
Rows were chosen to be rich in hits. Some 4.6% of all compounds tested hit in one or more screens of this group.
ssDAF12 agonist – S. stercoralis DAF-12 activation, primary screen. activation, % at 6.8 µM. AID 652126. HEK293 ssDAF-12/GRIP1 lit1-tk-luc reporter, luminescence; % of 3 µM dafachronic acid response. actives 1% (n = 370,000);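 active = activation above the mean over all tested compounds plus 3 SD, cut at about 0.9% in these data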;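 note: 0% = DMSO-only wells and 100% = 3 µM delta7-dafachronic acid wells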
Wee1 stabilizer – inhibitors of human Wee1 degradation; HeLa Luc-Wee1K328M stability, luciferase luminescence; 100% = proteasome inhibitor MG132 effect; reporter increase, % at 5 µM; actives 1.2% (n = 220,000); AID 1321;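 active = activation above the mean of all tested compounds plus 3 SD, set per screening run, cut at about 8.8% in these data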;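 note: cells exposed to compound for 20 h before luminescence read; 0% = DMSO alone and 100% = MG132 at 30 µM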
hgDAF12 agonist – activates the H. glycines DAF-12 receptor ligand-binding domain; actives 1.8% (n = 370,000); activation, % at 6.8 µM; AID 687014; HEK293 GAL4-hgDAF12 UAS-luciferase reporter, agonist luminescence; normalized to butyrate control;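 active = activation above a cutoff set at the mean of all screened compounds plus 3 SD, cut at about 10% in these data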;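 note: 0% = DMSO wells and 100% = sodium butyrate wells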
hcDAF-12 act – H. contortus DAF-12 activation, primary screen | HEK293 hcDAF-12 lit1-tk-luc reporter, luminescence; 0% DMSO, 100% Δ7-dafachronic acid | actives 1.4% (n = 370,000) | activation, % at 6.8 µM;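 active = activation above the mean of all tested compounds plus 3 SD, cut at about 5.5% in these data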;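 note: 100% = response to 3 µM Δ7-dafachronic acid high control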
DAX1 inh-1 – inhibitors of DAX1 repression of SF-1 activated StAR promoter; HEK293T StAR-luciferase reporter, SF-1/DAX-1 repression relief; inhibition, % at 6.8 µM; actives 1.1% (n = 370,000); AID 652010;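 active = inhibition above the mean over all tested compounds plus 3 SD, cut at about 3.6% in these data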;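 note: 0% = DAX-1 cells with DMSO and 100% = cells lacking DAX-1 with DMSO; higher inhibition means more luminescence from relief of DAX-1 repression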
DAX1 inh-2 – inhibitors of human orphan nuclear receptor DAX1 (NR0B1) | actives 0.99% (n = 340,000) | inhibition, % at 6.75 µM | HEK293 Gal4-DAX1 luciferase reporter, luminescence | P51843;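 active = inhibition above the mean over all tested compounds plus 3 SD, cut at about 4.2% in these data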;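 note: 0% = DAX1-transfected cells with DMSO and 100% = empty-vector control cells with DMSO; inhibition shows as a rise in luminescence from relieved DAX1 repression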
Target sequence (P51843 207-470 limits assumed): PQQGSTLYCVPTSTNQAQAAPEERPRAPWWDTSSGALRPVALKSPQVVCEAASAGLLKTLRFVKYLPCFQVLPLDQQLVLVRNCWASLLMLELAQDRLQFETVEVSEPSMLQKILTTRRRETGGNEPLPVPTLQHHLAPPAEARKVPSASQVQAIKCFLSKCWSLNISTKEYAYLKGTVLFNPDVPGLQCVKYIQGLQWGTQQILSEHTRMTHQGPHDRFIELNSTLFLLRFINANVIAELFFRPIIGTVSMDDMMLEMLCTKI
LXR ag – counter-screen for hcDAF-12 agonists: agonists of human LXR-beta | 3,400 tested, under 10 active | HEK293 Gal4-LXR tk-luc reporter, luminescence, 24 h; normalized: DMSO 0%, positive control 100% | activation, % at 6.8 µM | shares compounds with hcDAF-12 act | AID 743027;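 active = mean percent activation of the reporter above a cutoff set as the average over tested compounds plus their standard deviation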
hcDAF12 conf – confirmation of H. contortus DAF-12 agonists | shares compounds with hcDAF-12 act | HEK293 hcDAF-12 lit1-tk-luc reporter, luminescence; % of Δ7-dafachronic acid response | activation, % at 6.8 µM | actives 61% (n = 3,400);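 active = mean activation across triplicate tests above the threshold derived from the earlier primary screen, cut at about 5.5% in these data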;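 note: 0% = DMSO only wells and 100% = 3 µM Δ7-dafachronic acid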
* marks the source's active call; other numbers are inactive results; nt = no result shown.

SMILES	ssDAF12 agonist	Wee1 stabilizer	hgDAF12 agonist	hcDAF-12 act	DAX1 inh-1	DAX1 inh-2	LXR ag	hcDAF12 conf
Oc1ccccc1-c1nc2c3ccccc3c3ccccc3c2[nH]1	0	-1	4	7.5*	-1	2	0	5
CC1CC(C)CN(CCCNC(=O)c2ccc3nc(N4CCOCC4)sc3c2)C1 (centres undefined)	-2	nt	-1	-1	0	0	nt	nt
CC(=O)NCCC(=O)Nc1cc(S(=O)(=O)N2CCOCC2)ccc1Oc1ccccc1	-1	nt	-1	1	1	0	nt	nt
O=[N+]([O-])c1ccc(Nc2nc(Cl)nc(NCCO)n2)cc1	1	1	2	6.8*	2	-1	0	5
CC(C)c1ccc2oc(-c3ccc(N)cc3)nc2c1	1	-1	8	12*	2	-2	2	15*
CC(C)CCOc1ccc(C(=O)NNC(=O)CNC(=O)c2ccccc2F)cc1	0	nt	5	0	-1	2	nt	nt
C/C(=N\O)c1sc(-c2ccccc2)nc1C	1.1*	3	12*	12*	3.8*	2	1	7.2*
S=c1nc(-c2ccc(Br)cc2)[nH]c2ccccc12	1	6	0	7.3*	1	1	0	9.0*
CC(Oc1ccc2c3c(c(=O)oc2c1)CCCC3)C(=O)NCC1CCC(C(=O)O)CC1 (centres undefined)	-1	nt	0	-1	-1	1	nt	nt
CC(=O)/C(=N\Nc1ccccc1)Sc1nncn1C	0	-2	2	8.4*	0	1	0	3
CCOC(=O)c1cnc(-c2ccccc2)nc1N(C)C	1	0	11*	11*	2	3	0	9.4*
CN=c1scc(-c2ccccc2F)n1/N=C/c1ccc(O)c(O)c1O	1	-2	6	7.2*	3	-2	1	16*
O=C1OCC(CO)(CO)N=C1NNc1ccccc1Cl	1	-1	1	9.0*	1	0	0	2
CC1=CC(=O)c2ccccc2C1=O	1	-2	1	3	0	0	nt	nt
COc1ccc(C(=O)NCC2CCN(C(=O)C(=O)c3cccs3)CC2)cc1	-1	nt	3	-2	0	nt	nt	nt
CCOc1cccc(NC(=O)/C(C#N)=C\c2cn(CC(=O)O)c3ccccc23)c1	0	nt	-1	6.7*	0	-1	0	4
CCOC(=O)C(=NCC1CCCO1)NNc1cc(Cl)ccc1Cl (centres undefined)	-1	-4	1	7.5*	0	0	0	1
NS(=O)(=O)c1ccc(NC(=O)c2ccc(Cl)c(S(=O)(=O)NCc3ccco3)c2)cc1	-1	nt	3	-1	-3	0	nt	nt
O=C1C(NC(=O)N2c3ccccc3C=Cc3ccccc32)CCCCN1Cc1cccc(Cl)c1 (centres undefined)	-1	nt	-3	-1	-1	nt	nt	nt
O=C(O)c1ccccc1C(=O)c1ccc2c(c1)CCC2	-1	nt	0	6.9*	0	-1	0	1
O=C(CN1C(=O)NC2(CCCC2)C1=O)OCCOc1ccccc1Cl	-1	nt	-1	0	1	-2	nt	nt
CCC(C)CCN1C(Nc2ccccc2)=NC[C@@H]1Cc1ccccc1 (some centres undefined)	-1	nt	4	-1	0	0	nt	nt
S=c1[nH]nc(-c2n[nH]c3c2CCC3)n1N=Cc1c2ccccc2cc2ccccc12	-1	nt	0	-2	-1	nt	nt	nt
Cc1cc(C(=O)CSc2nn(-c3ccccc3)c(=S)s2)c(C)n1Cc1ccco1	-2	-4	-5	-2	-1	-3	nt	nt
CCN(CC)CCN1CCN(c2cncc(-c3ccc4ccccc4c3)n2)CC1	-1	nt	0	0	0	nt	nt	nt
